Consider 32 compounds from PubChem BioAssay (EPA / NIEHS).

Structures are written as SMILES. Values joined by “and” are separate entries in the source; they are usually repeats but may differ in a detail not shown here. Identical values can stand only once. Records with an inconclusive call do not appear. Some structures have more than one record in an assay (separate samples or runs), and their calls can disagree. Active and inactive are the calls of the source. The calls were made as follows, unless noted: active = hit-call score of the fitted dose curve at least 0.9, where 1 is the maximum; inactive = score below 0.9.

A short description of assay [1]: CCTE_Simmons_MITO_basal_resp_rate: CCTE's HepG2 Seahorse XF Respirometric Screening Assay at Basal Respiratory State, Simmons Lab (AID 2284001). The note with it: actives raise or lower the signal. In short, it runs like this: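 Basal-phase OCR in HepG2 cells, read at 6-min intervals across a 72-min run, with test compound injected at 125 nM–100 uM final (7 points). Fitted both directions against DMSO; three biological replicates per concentration.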

A short description of assay [2]: CCTE_Simmons_MITO_max_resp_rate: CCTE's HepG2 Seahorse XF Respirometric Screening Assay at Maximal Respiratory State [uncoupled], Simmons Lab (AID 2284002). The note with it: actives raise or lower the signal. In short, it runs like this:
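HepG2 oxygen consumption measured on Seahorse XF after FCCP uncoupling, following test compound injection; 7 concentrations from 125 nM to 100 uM final. Readings every 6 min over 72 min, three biological replicates; bidirectional fit versus DMSO.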

The nature of assay [3]: CCTE_Simmons_MITO_inhib_resp_rate: CCTE's HepG2 Seahorse XF Respirometric Screening Assay at Inhibited Respiratory State [full ETC block], Simmons Lab (AID 2284006). The note with it: actives raise or lower the signal. In short, it runs like this: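 Test chemicals at seven final concentrations (125 nM–100 uM) in three biological replicates, with DMSO as vehicle. HepG2 oxygen consumption was then tracked on a Seahorse XF96 for 72 min through FCCP and rotenone/antimycin A phases, with the inhibited-phase rate as the endpoint.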

The nature of assay [4]: CCTE_Shafer_MEA_acute_spike_number: CCTE's Neural Acute Assay for Total Number of Spikes, Shafer Lab (AID 2284008).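 As to AC50: curve fitted for decrease in spike count so AC50 reflects inhibitors.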 In short, it runs like this: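 Rat primary cortical neurons on 48-well MEA plates, DIV 13 or 15, at 37 C. 40 min baseline then 40 min with compound (0.03-40 uM); spikes detected at 8x rms noise, expressed as percent change from baseline.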
Assay [5] is described as follows: CCTE_Shafer_MEA_acute_firing_rate_mean: CCTE's Neural Acute Assay for Mean Firing Rate, Shafer Lab (AID 2284009).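 Also: analyzed for loss of signal so actives lower firing rate relative to DMSO.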 The method in brief: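 Primary rat cortical neurons on 16-electrode MEA wells were exposed on DIV 13 or 15 to compound (0.03-40 uM). Spike counts per recording time, averaged over electrodes, were compared between 40-min baseline and 40-min post-exposure recordings as percent change.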

Assay [6] can be described thus: CCTE_Harrill_HTTr_Viability_MCF7: CCTE's 6-hour Cell Viability Assessment for the High-Throughput Transcriptomics (HTTr) Platform, in MCF-7 cells cultured in DMEM + 10% fetal bovine serum, Harrill Lab (AID 2284010). The method in brief: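 Eight-point concentration series, six-hour exposure. Propidium iodide exclusion imaged to assess membrane integrity as a cytotoxicity readout; bidirectional fitting was done with DMSO as negative control and activity baseline.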

Assay [7] is described as follows: CCTE_Harrill_HTTr_Apoptosis_MCF7: CCTE's 6-hour Apoptosis Assessment for the High-Throughput Transcriptomics (HTTr) Platform, in MCF-7 cells cultured in DMEM + 10% fetal bovine serum, Harrill Lab (AID 2284011). In short, it runs like this:
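MCF-7 cells in DMEM + 10% FBS exposed 6 h to chemicals over an eight-point dilution series. Caspase-3/7 activation imaged by high-content CellEvent Green staining; fitted bidirectionally versus DMSO.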

A short description of assay [8]: CCTE_Shafer_MEA_acute_burst_number: CCTE's Neural Acute Assay for Single-Electrode Bursts, Shafer Lab (AID 2284013). In short, it runs like this: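 Primary rat cortical neurons on 16-electrode MEA wells, DIV 13 or 15, exposed to compound (0.03-40 uM; ≥3 wells); 40-min recordings at 37 C before and after treatment. Burst count expressed as percent change from baseline, DMSO as negative control.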

The nature of assay [9]: CCTE_Harrill_HTTr_CellCount_MCF7: CCTE's Cell Proliferation Assessment for the High-Throughput Transcriptomics (HTTr) Platform, Harrill Lab (AID 2284012; active = hit-call score of the fitted dose curve at least 0.9, where 1 is the maximum;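 also: count of Hoechst-stained nuclei per well by high-content imaging in MCF-7 cells; cells exposed to compound for six hours; intended direction is loss of nuclei count meaning fewer cells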). In short, it runs like this:
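For this full-screen endpoint, MCF-7 cultures received eight compound dilutions for six hours. Well nuclei counts from Hoechst imaging were analyzed relative to DMSO.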

Assay [10] is described as follows: CCTE_Simmons_MITO_viability: CellTiter-Glo Viability Assessment for CCTE's HepG2 Seahorse XF Respirometric Screening Assay [post-hoc], Simmons Lab (AID 2284007; active = hit-call score of the fitted dose curve at least 0.9, where 1 is the maximum;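 as to AC50: cells exposed to chemical for 90 min before the ATP read; actives lower ATP signal relative to DMSO baseline meaning reduced viability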). In short, it runs like this:
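Post-hoc viability check on the HepG2 respirometry plates: luciferase-based ATP signal measured once, after 90 min compound exposure spanning 125 nM–100 uM final. Activity was referenced to DMSO as baseline.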
In general terms: Cellular ATP, detected with luciferase, serves as a proxy for viable cell number.

Usually AC50 stands for the midpoint of the concentration-response curve, whichever way the signal moves. For the compound `CC(C)(c1ccccc1)c1ccc(O)c(C(C)(C)c2ccccc2)c1`, the call in [1], in [3], in [6], in assay [7] and in assay [8] was inactive. Besides, the AC50 in [2] was 50 µM (active); in assay [4] it was 8.24 µM (active); in assay [5] it was 8.32 µM (active).
As for `O=C(O)C(Cl)(Cl)Cl`, the compound was classed as inactive in assay [4], in assay [5], in assay [6], in assay [7], in [9] and in [8].
For `CC(C)(C)CC(C)(C)c1ccc(O)cc1`, the AC50 in [1] is 27.6 µM (active); in assay [2] it was 27.7 µM (active); in assay [4] it was 6.06 µM (active); in assay [5], 6.07 µM (active). Further, the call in [3], in assay [10], in assay [6], in assay [7], in [9] and in assay [8] was inactive.
On to `COP(=O)(OC)O/C(=C\Cl)c1cc(Cl)c(Cl)cc1Cl`, for which, in assay [6], the outcome was inactive.
In the case of `O=[N+]([O-])c1ccc2c3c(cccc13)CC2`, in assay [6], the outcome was inactive.
Consider `CCOP(=S)(OCC)SCSP(=S)(OCC)OCC`, for which the compound was classed as inactive in [4], in assay [5], in assay [6] and in assay [8].
For the compound `NC(=O)O`, the result in [6] was inactive.
For the compound `C=C(C)C(=O)[O][Sn]([CH2]CCC)([CH2]CCC)[CH2]CCC`, the AC50 in assay [1] was 6.57 µM (active); in [2], 5.4 µM (active); in assay [10], 10.9 µM (active); in assay [4] it was 0.0312 µM (active); in [5] it was 0.0311 µM (active); in [6], 22.3 µM (active). Moreover, the AC50 in assay [7] was 11 µM (active); in [9] it was 11 µM (active); in assay [8], 0.0118 µM (active). In addition, the outcome in [3] was inactive.
Consider `O=C1CCCN1`, for which the outcome in [6] and in assay [7] was inactive.
On to `CCC(=O)c1ccccc1`, for which the outcome in assay [6] was inactive.
Take `CC(C)(C)c1cc(O)ccc1O`: the call in assay [4], in assay [5] and in assay [8] was inactive.
On to `CNC`, for which the outcome in [6] was inactive.
Turning to `COc1cc(-c2ccc(N)c(OC)c2)ccc1N`, the call in assay [1], in assay [2], in [3], in assay [6], in [7] and in [9] was inactive.
Consider `O=C(Nc1ccc2[nH]ccc2c1)c1cc2cc(F)ccc2n1Cc1cccc(F)c1`, for which the compound was called inactive in assay [1], in assay [2], in assay [3], in assay [6], in assay [7] and in assay [8]. Further, the AC50 in assay [4] and in assay [5] was 1.43 µM (active) in each case.
As to `O=C1C2(Cl)C3(Cl)C4(Cl)C(Cl)(Cl)C5(Cl)C3(Cl)C1(Cl)C5(Cl)C24Cl` (stereo not drawn), the AC50 is 54 µM (active) in [1]; 35.8 µM (active) in assay [2]; 71.6 µM (active) in [10]; 1.84 µM (active) in [4]; 1.84 µM (active) in [5]; 3.27 µM (active) in assay [8]. Besides, the call in assay [3], in [6], in assay [7] and in assay [9] was inactive.
Turning to `CCC(C)(C)c1ccc(O)c(C(C)(C)CC)c1`, the AC50 was 38 µM (active) in assay [1]; 78.2 µM (active) in [2]; 4.73 µM (active) in [4]; 4.69 µM (active) in assay [5]; 42.1 µM (active) in [6]; 5.29 µM (active) in assay [8]. Moreover, the compound was called inactive in assay [3], in [10], in assay [7] and in assay [9].
Take `COC[C@H](C)N(C(=O)CCl)c1c(C)csc1C`: the outcome in assay [6] was inactive.
In the case of `CCOP(=S)(OCC)Oc1nc(Cl)c(Cl)cc1Cl`, the result in [1], in assay [2], in assay [3], in assay [6] and in assay [9] was inactive. Besides, in [10], the half-maximal activity concentration (AC50) was 23.4 µM (active).
Regarding `CC(=O)OC(c1ccccc1)C(Cl)(Cl)Cl` (stereo not drawn), the call in [4], in assay [5], in assay [6], in assay [7], in assay [9] and in assay [8] was inactive.
Take `CCN1CCC2(CC1)COc1cc3c(cc12)N(C(=O)c1ccc(-c2ccc(-c4nnc(C)o4)cc2C)cc1)CC3`: the AC50 in [4] was 7.7 µM (active); in assay [5] it was 7.7 µM (active); in assay [6], 66.2 µM (active); in [7] it was 60.3 µM (active). In addition, the result in [9] and in assay [8] was inactive.
On to `O=[N+]([O-])c1ccc(O)c([N+](=O)[O-])c1`, for which the AC50 was 13 µM (active) and 10.3 µM (active) in assay [1]; 18.1 µM (active) in assay [10]. The compound was called inactive in [2], in assay [3], in assay [10], in [6], in assay [7] and in [9].
Turning to `CCCCCCCCc1ccc(O)cc1`, the AC50 in [1] was 50 µM (active); in assay [2], 39.5 µM (active); in [4], 3 µM (active); in assay [5], 3.15 µM (active); in assay [8] it was 2.53 µM (active). Moreover, the outcome in assay [3], in assay [10], in assay [6] and in assay [9] was inactive.
Consider `Clc1ccc(C2(Cn3cncn3)CC(Br)CO2)c(Cl)c1` (stereo not drawn), for which the outcome in assay [6], in [7] and in assay [9] was inactive.
As to `CCc1ccccc1C`, the outcome in [6], in assay [7] and in assay [9] was inactive.
As to `Cc1cc(Cl)ccc1O[C@H](C)C(=O)O`, the result in [6] and in assay [7] was inactive.
On to `O=C(OC1CCCCC1)c1ccccc1C(=O)OC1CCCCC1`, for which the result in [6] and in assay [7] was inactive.
On to `[O-][Cl+2]([O-])O`, for which the result in [6], in [7] and in assay [9] was inactive.
Turning to `ClCC(Cl)CCl`, the outcome in assay [6] and in [7] was inactive.
As to `CN(C)P(=O)(N(C)C)N(C)C`, the result in [6] and in assay [7] was inactive.
On to `CCC1(c2ccc(N)cc2)CCC(=O)NC1=O` (stereo not drawn), for which the outcome in assay [6], in [7] and in assay [9] was inactive.
With `CCSC(C)CC1CC(=O)C(C(CC)=NOC/C=C/Cl)=C(O)C1` (stereo not drawn), the result in assay [6] and in assay [7] was inactive.
As to `C[C@]12CC[C@H](O)CC1=CC[C@@H]1[C@@H]2CC[C@]2(C)C(=O)CC[C@@H]12`, the outcome in [6], in assay [7] and in assay [9] was inactive.
